Laboratory results from PubChem BioAssay (Tox21).
Several values for one entry are separate records, joined by “and”; a condition that tells them apart may be missing. Identical values can stand only once. A structure can be active in one record and inactive in another. Activity calls are given as the source filed them. Entries that show only a call come without a potency. Calls follow the shape of the full dose curve.

Biological target: Estrogen receptor (Homo sapiens) (UniProt P03372)
Test: qHTS assay to identify small molecule agonists of the estrogen receptor alpha (ER-alpha) signaling pathway in the presence of an antagonist (AID 1259383); also: nearly all actives have a fitted effect of over 15% in size; as to activation: top concentration of the series differs between compounds
Details: VM7Luc4E2 cells, ERE-luciferase, +ICI-182,780, 22 h; series mostly up to 92.4 µM
From the text: National Center for Advancing Translational Sciences [NCATS] NIH Chemical Genomics Center [NCGC] U.S. Environmental Protection Agency [EPA] National Institutes of Environmental Health Sciences [NIEHS] National Toxicology Program [NTP] Assay overview: Estrogen receptor (ER), a member of nuclear hormone receptor plays an important role in development, metabolic homeostasis and reproduction. Two subtypes of ER, ER-alpha and ER-beta, have similar expression patterns with some uniqueness in both types. Endocrine disrupting chemicals (EDCs) and their interactions with steroid hormone receptors like ER causes disruption of normal endocrine function. Therefore, it is important to understand the effect of environmental chemicals in ER signaling pathway. For identifying ER agonists, VM7Luc4E2 cell line has been used in the current assay. VM7Luc4E2 cell line (provided by Denison MS, University of California) endogenously expresses full-length ER-alpha and is stably transfected with a plasmid containing four estrogen responsive elements (ERE) upstream of a luciferase reporter gene. This current screening for measuring luciferase reporter gene activity using VM7Luc4E2 cells against Tox21 10K library collection is a confirmation study on agonist mode screening in presence of ER-antagonist (ICI-182,780) at 10.0nM final concentration.
Assay Protocol Summary: VM7Luc4E2 cells were cultured in phenol red free assay medium containing 10% charcoal stripped FBS for 5 days prior to the assay. The cells were dispensed at 4,000 cells in 4uL of assay medium per well into white wall/solid-bottom 1536-well plates (Corning Life Sciences, Corning, NY) using a Multidrop Combi (Thermo Fisher Scientific Inc., Waltham, MA) dispenser. After the assay plates were incubated at 37C and 5% CO2 for 24hr, 1uL of 10.0nM (final concentration) ICI-182,780 or assay buffer was added using two separate tips of Flying Reagent Dispenser (FRD, Aurora Discovery, San Diego, CA). Then 23nL of compounds dissolved in DMSO at 15 concentrations and positive controls or DMSO only was transferred to the assay plates by a Pintool station (Wako, San Diego, CA). The assay plates were incubated at 37C and 5% CO2 for 22hr. For luciferase read, 4uL/well ONE-Glo reagent (Promega Corporation, Madison, WI) was added to each well using FRD and after 30min incubation at room temperature, luminescence signal was measured on ViewLux plate reader (PerkinElmer, Shelton, CT).
Potency is read from the fitted curve at half-maximal effect.

Estrogen receptor (Homo sapiens), sequence (P03372 whole entry, looked up): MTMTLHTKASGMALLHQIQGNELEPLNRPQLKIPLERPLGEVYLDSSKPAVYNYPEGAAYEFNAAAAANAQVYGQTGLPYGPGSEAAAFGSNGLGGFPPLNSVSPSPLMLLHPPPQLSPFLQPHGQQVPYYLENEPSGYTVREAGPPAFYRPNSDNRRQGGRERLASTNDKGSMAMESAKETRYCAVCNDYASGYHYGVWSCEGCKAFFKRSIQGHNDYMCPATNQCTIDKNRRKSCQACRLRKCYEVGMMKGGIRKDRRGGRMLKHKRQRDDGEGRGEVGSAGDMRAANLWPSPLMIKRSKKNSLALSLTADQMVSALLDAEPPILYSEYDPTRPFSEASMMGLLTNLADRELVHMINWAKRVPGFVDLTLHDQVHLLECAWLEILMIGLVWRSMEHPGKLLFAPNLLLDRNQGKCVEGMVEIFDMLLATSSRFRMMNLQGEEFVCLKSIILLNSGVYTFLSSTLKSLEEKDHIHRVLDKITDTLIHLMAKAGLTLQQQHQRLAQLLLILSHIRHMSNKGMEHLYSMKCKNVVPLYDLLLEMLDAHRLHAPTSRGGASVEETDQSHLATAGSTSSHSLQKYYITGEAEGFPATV

Structure (SMILES) | Potency | activation
O=C(Nc1ccc([N+](=O)[O-])cc1Cl)c1cc(Cl)ccc1O | 77 nM (active) | -10.6% [at 19 µM] (inactive)
Oc1ccc(O)cc1 | inactive | –
O=S(=O)(O)c1ccc(O)cc1 | inactive | –
Cc1cccc([N+](=O)[O-])c1C | inactive | –
CC(=O)Oc1ccccc1C(=O)Nc1ncc([N+](=O)[O-])s1 | inactive | –
S=C(NC1CCCCC1)NC1CCCCC1 | inactive | –
CCCCOCCOCCO | inactive | –
Cc1ccc(C)c(O)c1C | inactive | –
c1cc(N(CC2CO2)CC2CO2)ccc1OCC1CO1 (stereo not given) | inactive | –
CN(C)CCN(Cc1cccs1)c1ccccn1 | inactive | –
COC(=O)C1=C(C)NC(C)=C(C(=O)OCCN(C)Cc2ccccc2)C1c1cccc([N+](=O)[O-])c1 (stereo not given) | inactive | –
O=CCCCC=O | inactive | –
CC1=CC2C3CC(C=C3C)C2C1 (stereo not given) | inactive | –
Cn1cnc([N+](=O)[O-])c1Sc1ncnc2nc[nH]c12 | inactive | –
CC(C)=CCCC(C)CCO (stereo not given) | inactive | –
OC(CCl)CCl | inactive | –
CCCc1c(OCCCCc2nn[nH]n2)ccc(C(C)=O)c1O | inactive | –
O=C(Nc1ccc(Cl)cc1)Nc1ccc(Cl)c(Cl)c1 | inactive | –
CC(=O)CC/C=C(\C)CCC=C(C)C | inactive | –
c1cc(-c2ccncc2)ccn1 | inactive | –

Structure (SMILES) | Potency | activation
CN(C)CCC=C1c2ccccc2CCc2ccccc21 | inactive | –
CC(C(=O)O)c1cccc(C(=O)c2ccccc2)c1 (stereo not given) | inactive | –
Cc1ccc2c(n1)Oc1ccc(C(C)C(=O)OCC(=O)N(C)C)cc1C2 (stereo not given) | inactive | –
O=C(OCc1ccccc1)c1ccccc1O | inactive | –
CC(C)OC(=O)C(C)(C)Oc1ccc(C(=O)c2ccc(Cl)cc2)cc1 | inactive | –
CCCCC(CC)COC(=O)c1ccc(N(C)C)cc1 (stereo not given) | inactive | –
C#C[C@]1(O)CC[C@H]2[C@@H]3CCc4cc(OC)ccc4[C@H]3CC[C@@]21C | 137 nM (active) and 211 nM (active) | –
O=C(COc1ccc(Cl)cc1)N1CCN(Cc2ccc3c(c2)OCO3)CC1 | inactive | –
CN1C(C(=O)Nc2ccccn2)=C(O)c2ccccc2S1(=O)=O | inactive | –
CCC(C)CO (stereo not given) | inactive | –
CNCCCC12CCC(c3ccccc31)c1ccccc12 | inactive | –
O=C1OC2(c3cc(Br)c(O)c(Br)c3Oc3c2cc(Br)c(O)c3Br)c2c(Cl)c(Cl)c(Cl)c(Cl)c21 | inactive | –
O=[N+]([O-])c1ccc2c(c1)Cc1ccccc1-2 | inactive | –
Nc1ccc(Cl)cc1Cl | inactive | –
COc1ccc(OC)c(C(O)CNC(=O)CN)c1 (stereo not given) | inactive | –
Cc1[nH]c(=O)c(C#N)cc1-c1ccncc1 | inactive | –
COc1ccccc1/C=C/C=O | inactive | –
c1ccncc1 | inactive | –
O=C(/C=C/c1ccccc1)OCc1ccccc1 | inactive | –
